± gives the standard deviation of the averaged measurements. In all, about 1,900 compounds were measured (“CD40L-induced NF-kB luciferase activity, plate-corrected, relative to DMSO (0) and IKK inhibitor VII (-100) controls”: median about 0.032, lowest 2% from about -26 on). The sample as a whole holds a higher share of the lowest values than the screen did.
What follows are compounds tested on BL2-NFkB-Luc (assay: CD40L-induced NF-kB luciferase activity, plate-corrected, relative to DMSO (0) and IKK inhibitor VII (-100) controls (% normalized activity); higher = more NF-kB reporter activity (less inhibition)). Details: 9.4 µM; stimulus: tCD40L 64 ng/ml; 4.5 h.
Procedure: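 BL2 B cells with a stable NF-kB response-element luciferase reporter (BL2-NFkB-Luc), 384-well. Cells were pre-incubated with compound at 9.4 uM for 1 h at 37 C, then stimulated with 64 ng/ml trimerized CD40L for 4.5 h; luciferase was read with Steady-Glo. Signal was normalised per plate in Genedata (median DMSO neutral control = 0, median IKK inhibitor VII at 50 uM = -100) with Assay Median plate-pattern correction; duplicate plates.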
Cc1ccccc1NC(=O)c1c(C)cc(=O)oc1C was tested, and the “CD40L-induced NF-kB luciferase activity” value was -17.1 ± 22. O=c1ccn([C@@H]2O[C@H](CO)[C@@H](O)[C@H]2O)c(=O)[nH]1 was tested, and the “CD40L-induced NF-kB luciferase activity” value was -6.55 ± 1.5. O=C(O)c1ccc(C(=O)C(=O)c2ccccc2)cc1 was tested, and the “CD40L-induced NF-kB luciferase activity” value was -6.47 ± 15. For CCn1c(=N)c(C(=O)NC)cc2c(=O)n3cccc(C)c3nc21, the “CD40L-induced NF-kB luciferase activity” value was 0.825 ± 8.5. For N#C/C(=C/c1ccccc1)C(=O)NCc1ccccc1, the “CD40L-induced NF-kB luciferase activity” value was -1.8 ± 1.4. For CC(C(=O)O)c1ccc(N2Cc3ccccc3C2=O)cc1 (configuration not stated), the “CD40L-induced NF-kB luciferase activity” value was -43.6 ± 2.8. CC12CCC(C(=O)N3CCc4ccccc43)(CC1=O)C2(C)C (configuration not stated) was tested, and the “CD40L-induced NF-kB luciferase activity” value was -7.25 ± 2.2. With O=C(Nc1ccc(C(=O)NC2CCCCC2)cc1)c1cccnc1 the “CD40L-induced NF-kB luciferase activity” value was 0.625 ± 0.58. O=C(Nc1ccc(Oc2c(F)c(F)c(F)c(F)c2F)cc1)OC1CCN2Cc3ccccc3N=C12 (configuration not stated) was tested, and the “CD40L-induced NF-kB luciferase activity” value was -15.2 ± 2.6. O=C(c1ccc(F)cc1)[C@@H]1[C@@H](C(=O)c2ccccc2)[C@@]2(C(=O)Nc3ccccc32)[C@H]2c3ccccc3C=CN12 was tested, and the “CD40L-induced NF-kB luciferase activity” value was 6.58 ± 1.4. In the case of COc1ccc2c3c([nH]c2c1)C1(NCC3)C(=O)Nc2ccccc21 (configuration not stated), the “CD40L-induced NF-kB luciferase activity” value is reported as 5.33 ± 6.5. For CCOC(=O)c1cccc(C(=O)OCC)n1, the “CD40L-induced NF-kB luciferase activity” value was -2.95 ± 2.1. For COC(=O)c1ccc(COc2ccc3c(C)c(C)c(=O)oc3c2C)o1, the “CD40L-induced NF-kB luciferase activity” value was -0.554 ± 5. For Nc1cnn(C2OC(CO)C(O)C2O)c(=O)n1 (configuration not stated), the “CD40L-induced NF-kB luciferase activity” value was 6.46 ± 4.2. In the case of C/C=C/Cn1c(SC)nc2c1c(=O)[nH]c(=O)n2C, the “CD40L-induced NF-kB luciferase activity” value is reported as -0.907 ± 1.9. In the case of O=C(c1cccc2ccccc12)C1CCCN(C(=O)CCN2CCCO2)C1 (configuration not stated), the “CD40L-induced NF-kB luciferase activity” value is reported as 2.54 ± 2. With COCC(C)NC(=O)c1ccc(CN2CCc3ccccc3C2)cc1 (configuration not stated) the “CD40L-induced NF-kB luciferase activity” value was 7.18 ± 5. COc1ccc(-c2cc(=Nc3ccc(C)cc3)c3ccccc3o2)cc1 was tested, and the “CD40L-induced NF-kB luciferase activity” value was 2.07 ± 3. CC(=O)C1=C(O)C(=O)N(CC(=O)O)C1c1ccccc1Cl (configuration not stated) was tested, and the “CD40L-induced NF-kB luciferase activity” value was 3.2 ± 3.2. For Cc1ccc(C(=O)NCCNC(=O)c2ccccc2)cc1, the “CD40L-induced NF-kB luciferase activity” value was -2.5 ± 3.9. For CCn1c(/C=C/c2ccccc2)nc2ccccc2c1=O, the “CD40L-induced NF-kB luciferase activity” value was 4.25 ± 3.8. For COc1ccc2c(c1)[nH]c1c(=O)n(Cc3ccccn3)cnc12, the “CD40L-induced NF-kB luciferase activity” value was -0.0285 ± 6.5. CC[C@]1(O)C[C@@H]2CN(CCc3c([nH]c4ccccc34)[C@@](C(=O)OC)(c3cc4c(cc3OC)N(C)[C@H]3[C@@](O)(C(=O)OC)[C@H](OC(C)=O)[C@]5(CC)C=CCN6CC[C@]43[C@@H]65)C2)C1 was tested, and the “CD40L-induced NF-kB luciferase activity” value was -54.7 ± 1.7. With CCC(C)NCCOCCOc1ccc(Cl)c2ccccc12 (configuration not stated) the “CD40L-induced NF-kB luciferase activity” value was -3.83 ± 0.8. With Cc1ccc(C(=O)COC(=O)c2cnccn2)cc1[N+](=O)[O-] the “CD40L-induced NF-kB luciferase activity” value was 0.896 ± 2.4. For CC1(C)O[C@@H]2C[C@H]3[C@@H]4C[C@H](F)C5=CC(=O)CC[C@]5(C)[C@H]4[C@@H](O)C[C@]3(C)[C@]2(C(=O)CO)O1, the “CD40L-induced NF-kB luciferase activity” value was -21.3 ± 0.59. For O=C(OCCN1CCOCC1)c1cccs1, the “CD40L-induced NF-kB luciferase activity” value was -4.77 ± 5.6. For C/C=C/c1ccc(OCCCCN2CC(C)CC(C)C2)c(OC)c1 (configuration not stated), the “CD40L-induced NF-kB luciferase activity” value was 1.73 ± 0.88. With COc1cc2c(cc1OC)C1(CCCCC1)CN(C)C2 the “CD40L-induced NF-kB luciferase activity” value was -4.22 ± 0.72. Fc1ccc(-c2cc(-c3ccccc3)nc(-n3cccn3)n2)cc1 was tested, and the “CD40L-induced NF-kB luciferase activity” value was -4.51 ± 1.4. For Nc1c(C(=O)c2ccccc2)oc2ccccc12, the “CD40L-induced NF-kB luciferase activity” value was 17.3 ± 8.5. In the case of COC(=O)C1=C(C)N(C)C(=S)NC1c1ccc(Cl)cc1 (configuration not stated), the “CD40L-induced NF-kB luciferase activity” value is reported as -1.51 ± 7.8. For CC(=O)OCC(=O)C1=CCC2C3CCC4=CC(=O)C=CC4(C)C3(F)C(OC(C)=O)CC12C (configuration not stated), the “CD40L-induced NF-kB luciferase activity” value was -4.87 ± 4.6. For COc1ccc2oc(C)c(C(N)=O)c2c1, the “CD40L-induced NF-kB luciferase activity” value was 5.21 ± 2.3. O=C(NC1CCCCC1)c1cc2nc(-c3ccco3)cc(C(F)(F)F)n2n1 was tested, and the “CD40L-induced NF-kB luciferase activity” value was 1.55 ± 1.8. In the case of O=C1[C@@H]2[C@H](Cc3ccc(O)cc3)N[C@]3(C(=O)Nc4ccccc43)[C@@H]2C(=O)N1c1ccc(F)cc1, the “CD40L-induced NF-kB luciferase activity” value is reported as -2.13 ± 3.5. With CCCC1O[C@@H]2C[C@H]3[C@@H]4CCC5=CC(=O)C=C[C@]5(C)[C@H]4[C@@H](O)C[C@]3(C)[C@]2(C(=O)CO)O1 (some centres not stated) the “CD40L-induced NF-kB luciferase activity” value was -26 ± 0.65. In the case of CC(=O)OCC(=O)[C@@]1(OC(C)=O)[C@@H](C)C[C@H]2[C@@H]3C[C@H](F)C4=CC(=O)C=C[C@]4(C)[C@@]3(F)[C@@H](O)C[C@@]21C, the “CD40L-induced NF-kB luciferase activity” value is reported as -17.3 ± 0.28. With COc1ccc2c(CCNC(=O)c3ccc([N+](=O)[O-])cc3)c[nH]c2c1 the “CD40L-induced NF-kB luciferase activity” value was -3.48 ± 6.8. In the case of C[C@]12C=CC(=O)C=C1CCC1C3CC[C@](O)(C(=O)CO)[C@@]3(C)CC3OC312 (some centres not stated), the “CD40L-induced NF-kB luciferase activity” value is reported as -7.42 ± 5.5. With COc1cc(C2CC(=O)NC3=C2C(=O)CC(C)(C)C3)ccc1O (configuration not stated) the “CD40L-induced NF-kB luciferase activity” value was 7.59 ± 2.5. Cn1nc(-c2ccccn2)nc2c(=O)n(C)c(=O)nc1-2 was tested, and the “CD40L-induced NF-kB luciferase activity” value was -19.1 ± 0.82. O=C(NCc1ccc(N2CCCC2=O)cc1)c1cccc(Cl)c1 was tested, and the “CD40L-induced NF-kB luciferase activity” value was 0.303 ± 1.9. For CCc1cc2c(=O)c(-c3ccc(F)cc3)c(C)oc2cc1OCC(=O)O, the “CD40L-induced NF-kB luciferase activity” value was 1.94 ± 0.96. COC(=O)CCC(=O)CN was tested, and the “CD40L-induced NF-kB luciferase activity” value was -0.0616 ± 1.1. For COc1ccc2oc(=O)c(-c3nc(C)cs3)cc2c1, the “CD40L-induced NF-kB luciferase activity” value was 82.6 ± 9.2. For CCCC(=O)O[C@]1(C(=O)CO)CC[C@H]2[C@@H]3CCC4=CC(=O)CC[C@]4(C)[C@H]3[C@@H](O)C[C@@]21C, the “CD40L-induced NF-kB luciferase activity” value was -31.6 ± 7.7. For COc1ccc(O)c(C(=O)/C=C/c2cc3ccccc3o2)c1, the “CD40L-induced NF-kB luciferase activity” value was 83.3 ± 3.2. With O=S(=O)(CCc1nc2ccccc2[nH]1)c1ccc(Cl)cc1 the “CD40L-induced NF-kB luciferase activity” value was -12.2 ± 1.3. With COc1ccc(NC(=O)Nc2ccc(C(C)C)cc2)cc1 the “CD40L-induced NF-kB luciferase activity” value was 13.4 ± 0.33. In the case of COc1ccc(C2N3CC4(C)CN2CC(C)(C3)C4)cc1OC (configuration not stated), the “CD40L-induced NF-kB luciferase activity” value is reported as -1.8 ± 1.9. With O=C1[C@@H]2CSCN2C(=O)CN1Cc1ccc(F)cc1 the “CD40L-induced NF-kB luciferase activity” value was -0.473 ± 5.9.

Reference: the supplement of paper PMC3656093
